Bioassay records deposited in PubChem by National Center for Advancing Translational Sciences (NCATS).
Rows were chosen to be rich in hits. Some 2.3% of all compounds tested hit in one or more screens of this group.
GLS inhibitor: blocks human kidney-isoform glutaminase activity; hit rate 0.21% among 410,000; AID 624170; Potency, µM (top dose mostly 45.5 µM), for the others: top-dose activity change, negative = inhibition, hits mostly inhibitors; GLS enzymatic activity, qHTS titration; note: % is set by controls: 0 for no effect and ±100 for the full control effect
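Human kidney-isoform GLS in 45 mM KH2PO4 pH 8.2, 0.02% Tween-20, with compound, started with 1mM L-Glutamine (added stock). Glutamate oxidase/HRP/Amplex red coupled fluorescence read at start and after 30 min at RT.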
GLP-1R agonist: agonists of human GLP-1 receptor; HEK293 GLP-1R CRE-luciferase, luminescence, 4-6 h; cells express a hypersensitive GLP-1R form; Potency, µM (titrated, usually from 45.6 µM), without a hit: top-dose activation, most hits filed as activators; hit rate 0.007% among 380,000; P43220; AID 624172; note: % of control where 0% means no effect
GRP78 ERSR act: ER stress response induction in glioma. hit rate 0.02% among 420,000. U87-MG GRP78 promoter luciferase reporter, 16 h. Potency, µM, for inactives: at the highest dose activation, most hits filed as activators; note: series mostly up to about 76 µM; % of control where 0% means no effect; nearly all actives have a fitted effect of over 35% in size
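Stably transfected U87-MG human glioma cells carrying a GRP78-based luminescent sensor were seeded at 1000 cells/well, pin-dosed with compounds and incubated 16 h. Luciferase reagent was then added, and end-point luminescence was read after 10 min at room temperature.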
PTHR1 agonist: agonists of human PTHR1 parathyroid hormone receptor | hit rate 0.075% among 410,000 | HEK293 GP2 PTHR1 cells, GloSensor cAMP luminescence, 1 h | AID 743266 | Potency, µM (top dose mostly 115 µM), without a hit: top-dose activation, usual class: activators; note: nearly all actives have a fitted effect of over 55% in size
Target sequence (Q03431 whole entry, looked up): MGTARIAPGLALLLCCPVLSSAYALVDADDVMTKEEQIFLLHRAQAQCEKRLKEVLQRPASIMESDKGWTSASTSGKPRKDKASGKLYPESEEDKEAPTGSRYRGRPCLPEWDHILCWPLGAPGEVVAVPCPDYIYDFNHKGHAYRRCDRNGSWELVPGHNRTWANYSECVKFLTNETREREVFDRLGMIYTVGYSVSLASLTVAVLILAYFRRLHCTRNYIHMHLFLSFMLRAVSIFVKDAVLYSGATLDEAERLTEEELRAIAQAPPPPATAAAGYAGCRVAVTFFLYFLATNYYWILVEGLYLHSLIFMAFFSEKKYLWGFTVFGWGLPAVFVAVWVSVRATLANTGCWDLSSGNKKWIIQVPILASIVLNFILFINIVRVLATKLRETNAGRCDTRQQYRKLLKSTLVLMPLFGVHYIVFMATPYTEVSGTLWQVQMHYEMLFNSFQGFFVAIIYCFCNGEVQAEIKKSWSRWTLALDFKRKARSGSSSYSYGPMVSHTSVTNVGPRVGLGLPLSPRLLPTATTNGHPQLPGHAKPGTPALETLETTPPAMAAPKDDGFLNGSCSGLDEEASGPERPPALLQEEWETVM
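HEK-293-derived GP2 cells expressing PTHR1 and a GloSensor cAMP reporter, 3,000/well, plated overnight, given luciferin plus IBMX (each 0.5 mM as added) for 1 h at 37 °C, then compound for 1 h at 37 °C. Luminescence was read after 15 min at room temperature.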
12-LOX inh: inhibitors of human 12S-lipoxygenase ALOX12. P18054. purified 12hLO, xylenol orange hydroperoxide absorbance. Potency, µM (top dose mostly 108 µM), without a hit: at the highest dose activity change, negative = inhibition, most hits filed as inhibitors. hit rate 1.1% among 580,000. AID 1671190; note: % is set by controls: 0 for no effect and ±100 for the full control effect
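Purified human 12hLO (150 nM final) in 25 mM Hepes, 0.01% Triton X-100, pH 7.0 was preincubated 15 min at room temperature with compound. Then 40 uM arachidonic acid was added, 30 min. Hydroperoxide was read by Fe-XO absorbance ratio 573/405 nm.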
GLP1R inv ag: GLP-1 receptor (human) inverse agonism; AID 624417; hit rate 1.6% among 410,000; Potency, µM (series often up to 38.3 µM), for the others: at the highest dose activity change, negative = inhibition, most hits filed as inhibitors; HEK293 GLP-1R CRE-luciferase, luminescence, 24 h; GLP-1R form is constitutively active; note: % is set by controls: 0 for no effect and ±100 for the full control effect; nearly all actives have a fitted effect of over 55% in size
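Constitutively active GLP-1R drives a cAMP-responsive luciferase in stably transfected HEK293 cells; test compounds are added after overnight (12 h) attachment and left 24 hr, and signal loss in luminescence marks inhibition.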
The depositor's hits bear a star; i = inactive; ? = inconclusive; . = no result given; ! = a repeat was not active; [ ] = another dose, or the depositor's remark. Calls come from the whole dose curve; as a rule, active = well fitted curve in the direction sought with a large enough effect; inconclusive = small, poorly fitted or top-dose-only effect, or another doubt; inactive = no such curve, though single readings can be large; an effect the other way counts as inactive or inconclusive. Potency is the fitted concentration of half-maximal effect.

SMILES	GLS inhibitor	GLP-1R agonist	GRP78 ERSR act	PTHR1 agonist	12-LOX inh	GLP1R inv ag
C[n+]1ccc(-c2ccncc2)cc1	1%	-4%	-4%	-1%[57.5 µM]	13µM*	5%
C#C[C@H]1CN2CC[C@H]1C[C@@H]2CNS(=O)(=O)CCC	.	.	.	.	8%[176 µM]	.
COc1ccc(CN2Cc3cnnn3-c3ccccc3C2C#N)cc1 (centres undefined)	1%	-13%	-12%	-95%	?	2.8µM*
CSc1ccccc1C(=O)C1CCCN(Cc2cccc(C)n2)C1 (centres undefined)	0%	4%	-4%	i	-8%	11µM*
COc1cccc(CN(C)C[C@@H]2OCc3ccccc3-c3c(n(C)c4ccccc34)C(=O)N([C@@H](C)CO)C[C@H]2C)c1	-4%	-3%	-4%	24%	-4%	10µM*
COc1ccc2c(c1)C1(CCN(C(=O)c3ccccc3C)C1)C(=O)N2 (centres undefined)	.	.	.	.	12%	.
O=[N+]([O-])c1ccccc1CNCCc1c[nH]c2ccccc12	0%	3%	4%	12%	0.56µM*	?
N[C@H](CCP(=O)(O)O)C(=O)O	.	.	1%	.	3.5µM*!	.
CCn1nccc1C(=O)N1[C@H]2CC[C@@H]1c1cnc(-c3ccccc3)nc1C2	.	.	.	.	-3%	.
C/C=C/c1ccc2c(c1)OCO2	6%	4%	-4%	i	-7%	13%
Cc1ccc(Cn2cc(C=O)c3ccccc32)cc1	-1%	1%	3%	-14%	-1%	?
CCCCCCCCCC(CC)c1ccc(S(=O)(=O)O)cc1 (centres undefined)	20%	-3%	-3%	.	23µM*	.
COC(=O)C1=C(c2ccc(Cl)c(C(F)(F)F)c2)C[C@@H]2CC[C@H]1N2C(=O)N1CCCC1	-4%	13%	-2%	-17%	-1%	?
N#Cc1ccccc1Cn1cc(C(=O)C2CC2)c2ccccc21	-3%	11%	-4%	?	0%	?
CCC(CO)(C(=O)OC1C[N+]2(C)CCC1CC2)c1ccccc1 (centres undefined)	6%	-1%	2%	i	45µM*	-2%
CC12CCC(O)CC1CC[C@@H]1[C@@H]2CCC2(C)[C@H](C3=CC(=O)OC3)CCC12O (some centres undefined)	.	.	.	.	-31%	.
COc1ccc(C)cc1NC(=O)c1cn(C)c2ccccc12	.	.	.	.	-3%	.
O=P(Nc1cccnc1)(Oc1ccccc1)Oc1ccccc1	16%	13%	1%	-7%	-3%	-6%
O=C1Nc2ccccc2/C1=C/c1nc2ccccc2c(=O)n1-c1ccc(O)cc1	-11%	9%	-3%	-41%	-5%	10µM*
CC(=O)OCC1=C(C(=O)O)N2C(=O)[C@@H](N)[C@H]2SC1	.	.	.	.	-5%[57.4 µM]	.
CN(CCc1ccccn1)C[C@H]1CN2CC[C@H]1C[C@@H]2CNS(=O)(=O)c1ccccc1	.	.	.	.	5%[176 µM]	.
CCOc1cc(CN2CCN(C(=O)Cc3ccccc3)CC2)ccc1OC	-9%	8%	-3%	i	0.5µM*	33%
COc1ccc(C(=O)Nc2ccc(S(=O)(=O)N(Cc3ccccc3)c3ccccc3)cc2)cc1	0%	.	-3%	-34%	-25%	5µM*
c1ccc(CCc2ccc3n2Cc2cnnn2-c2ccccc2-3)cc1	0%	1%	-5%	-26%	9%	11µM*
Cc1ccc(C)c(S(=O)(=O)N2[C@H]3CC[C@@H]2c2cnc(-c4ccc(F)cc4)nc2C3)c1	.	.	.	.	-17%	.
SMILES	GLS inhibitor	GLP-1R agonist	GRP78 ERSR act	PTHR1 agonist	12-LOX inh	GLP1R inv ag
O=C(Nc1ccccn1)NC12CC3CC(CC(C3)C1)C2	-7%	2%	-2%	i	-1%	1.4µM*
CC(Cc1ccccc1Sc1ccccc1O)N(C)C (centres undefined)	38%	-15%	-3%	-35%[57.5 µM]	384%	7.9µM*
OCC1CN(C2CCC2)CC12CCN(Cc1ccncc1)CC2 (centres undefined)	.	.	.	.	111%	.
COc1ccc(-c2noc(=O)n2Cc2cc(C)ccc2C)cc1	-1%	9%	-5%	-9%	-4%	11µM*
CC(C)COP(=O)(c1ccc(N(C)C)cc1)C(Nc1ccccc1)c1ccccc1 (centres undefined)	4%	-2%	-4%	i	-10%	?
O=C(Cc1ccccc1)N1CCN(C2CCCC2)CC1	6%	-8%	-4%	-3%	0.89µM*	-20%
CN(C)C1C(=O)C(C(N)=O)=C(O)[C@@]2(O)C(=O)C3=C(O)c4c(O)cccc4[C@@](C)(O)C3[C@H](O)C12 (some centres undefined)	.	.	-3%	.	.	.
COc1ccc(CN2CCN(C(=O)Cc3ccccc3)CC2)cc1Br	-1%	-3%	-2%	-11%	0.63µM*	2%
CCC(=O)c1cn(Cc2ccccc2C#N)c2ccccc12	0%	6%	-4%	-14%	17%	10µM*
CC(C)Cn1cc(C(=O)NCC2CCCN2C)c2ccccc21 (centres undefined)	.	.	.	.	-2%	.
Cc1cc(N2CCNC[C@@H]2C)ccc1N1CCN[C@@H](C)C1	.	.	.	.	45µM*	.
COC(=O)[C@]1(C)C[C@H]1[C@H](NP(=O)(c1ccccc1)c1ccccc1)c1ccccc1	7%	-5%	-3%	i	-10%	-26%
Fc1ccc(C(OCCN2CCCC2)c2ccc(F)cc2)cc1	8%	-5%	-4%	-26%	?	?
O=C1NC(=O)C(=Cc2ccc(-c3ccccc3[N+](=O)[O-])o2)C(=O)N1	?	4%	-3%	i	?	18%
CC(=O)OC1CCC2(C)C(CCC3C2CC(=O)C2(C)C3CC(N3CC3)C2C(C)=O)C1 (centres undefined)	8%	0%	-5%	50µM*	22%	?
O=P(Nc1cccc(Cl)c1)(Oc1ccccc1)Oc1ccccc1	-2%	3%	-6%	-14%	0%	8.9µM*
CCOC(=O)[C@]12Cc3cc(Cl)ccc3[C@H]1N(CC(=O)OC)C(=O)c1ccccc12	-2%	-13%	.	-93%	.	7.9µM*
CN(C)C(=O)Oc1ccc(OCc2nc3ccccc3[nH]2)cc1	1%	-27%	-13%	-38%	11%	7.1µM*
